Most compounds without a hit are left out; they make up all but 2.1% or so of the library.
B2AR arrestin = agonists driving beta-arrestin recruitment to human beta2-adrenergic receptor. P07550. Potency, µM (highest dose often 46.1 µM), inactives show top-dose activation, hits mostly activators. hit rate 0.02% among 330,000. beta-arrestin recruitment to beta2AR, cell-based reporter. AID 492947;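 note: potency is the fitted concentration of half-maximal effect; 0% = DMSO controls and full agonism = EC100 isoproterenol or metaproterenol; nearly all actives have a fitted effect of over 65% in size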
Target sequence (P07550 whole entry, looked up): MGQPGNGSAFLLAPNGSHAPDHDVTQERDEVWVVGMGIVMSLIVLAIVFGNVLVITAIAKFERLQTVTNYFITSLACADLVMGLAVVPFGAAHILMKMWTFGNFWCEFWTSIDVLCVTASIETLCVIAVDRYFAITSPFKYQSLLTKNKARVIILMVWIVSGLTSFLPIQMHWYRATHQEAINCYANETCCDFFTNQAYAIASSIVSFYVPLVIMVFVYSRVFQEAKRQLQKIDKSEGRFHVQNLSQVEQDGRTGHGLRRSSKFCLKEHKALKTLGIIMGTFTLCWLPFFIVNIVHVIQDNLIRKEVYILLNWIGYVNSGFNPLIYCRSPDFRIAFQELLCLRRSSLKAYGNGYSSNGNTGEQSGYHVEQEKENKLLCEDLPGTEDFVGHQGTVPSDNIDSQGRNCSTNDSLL
Giardia killer = kills Giardia lamblia; hit rate 0.15% among 340,000; AID 540267; Giardia lamblia trophozoite viability; activity change, % at 7.66 µM, hits read low; in the data active = activity change below about -80%; inconclusive = between about -30% and that limit;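 note: parasites exposed to compound for two days anaerobically before the ATP read; % is set by controls: 0 for no effect and ±100 for the full control effect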
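Luminescence from cellular ATP indicates surviving trophozoites (100 cells/well) following 48 hrs anaerobic compound treatment at 37 deg C; signal develops 15-30 min at room temperature.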
ClpP mod = qHTS Assay for Activators of ClpP | purified B. subtilis ClpP, FRET peptide cleavage, 20 min | Potency, µM (titrated, usually from 57.5 µM), inactives show at the top dose activity change, negative = active | hit rate 1.9% among 340,000 | AID 651965, 2013; active = well fitted falling curve with a large enough effect; inconclusive = small, poorly fitted or top-dose-only effect; inactive = no such curve, though single readings can be large or run the other way; note: potency is the fitted concentration of half-maximal effect; the source files actives as falling curves though it sought activators and does not explain the sign; nearly all actives have a fitted effect of over 65% in size
Target sequence (P80244 whole entry, looked up): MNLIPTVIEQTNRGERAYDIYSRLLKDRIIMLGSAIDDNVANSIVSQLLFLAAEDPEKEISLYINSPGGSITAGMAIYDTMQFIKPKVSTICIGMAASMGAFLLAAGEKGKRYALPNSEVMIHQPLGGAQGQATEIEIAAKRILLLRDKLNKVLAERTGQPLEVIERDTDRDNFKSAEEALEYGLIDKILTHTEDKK
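ClpP 10 microg/mL final, pH 8 Tris/KCl buffer with BSA, glycerol, Tween-20; compound pinned in; FRET-FV substrate; RT 20 min; Ex320/Em430; ΔFRET vs ADEP 5.8 microM, DMSO, no enzyme.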
uPA generation = inhibitors of cell surface uPA generation | Potency, µM (doses to about 38.3 µM), for inactives: top-dose activity change, negative = inhibition, usual class: inhibitors | AID 540303 | cell surface uPA generation assay, qHTS | hit rate 0.31% among 330,000; active = well fitted inhibition curve with a large enough effect; inconclusive = small, poorly fitted or top-dose-only effect; inactive = no such curve, though single readings can be large or run the other way; tested in mouse RAW 264.7 cells; note: potency is the fitted concentration of half-maximal effect; % is set by controls: 0 for no effect and ±100 for the full control effect; nearly all actives have a fitted effect of over 55% in size
p53 reactivation = restores transcriptional activity of mutant p53; H1299 p53-A138V BP100-luciferase reporter, luminescence, 24 h; Potency, µM (top dose mostly 92.2 µM), without a hit: top-dose activity change, positive = activation, usual class: activators; hit rate 0.063% among 320,000; AID 504706; note: potency is the fitted concentration of half-maximal effect; % of control where 0% means no effect; nearly all actives have a fitted effect of over 45% in size
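p53-null H1299 cells stably carrying temperature-sensitive p53-A138V and a BP100-luciferase reporter were pinned with compounds (4-point, 1:5 series) and held 24 hrs at 37 deg C. Luminescence was read 10 min after detection reagent.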
Mito fusion yeast = inhibitors of mitochondrial division or activators of mitochondrial fusion | hit rate 0.23% among 320,000 | Potency, µM (titrated, usually from 46.1 µM), inactives show at the highest dose growth rescue (activation), actives largely listed as activators | S. cerevisiae fusion-defective mutant growth rescue, CellTiterGlo 48 h | AID 485298; note: potency is the fitted concentration of half-maximal effect; % of control where 0% means no effect; nearly all actives have a fitted effect of over 45% in size
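S. cerevisiae fusion-defective temperature-sensitive mutants (e.g. fzo1-1, mgm1-5) grown 48 h at 37C in YPEG (ethanol/glycerol non-fermentable) medium with 23 nl compound per well; growth rescue read as CellTiterGlo luminescence.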
An asterisk follows results filed as active; ? = inconclusive; / = no result given; [ ] = remark or other dose. Unless noted, calls come from the whole dose curve; as a rule, active = well fitted curve in the direction sought with a large enough effect; inconclusive = small, poorly fitted or top-dose-only effect, or another doubt; inactive = no such curve, though single readings can be large; an effect the other way counts as inactive or inconclusive.

SMILES	B2AR arrestin	Giardia killer	ClpP mod	uPA generation	p53 reactivation	Mito fusion yeast
O=C(Nc1ccc([N+](=O)[O-])cc1)c1ccccc1F	0%	-6	1%	-5%	27%	5%
CC(C)(C)c1cc(C(=O)N/N=C/c2ccc(O)cc2)n(-c2ccccc2)n1	0%	18	32µM*	-14%	2%	-8%
CCOC(=O)CCSc1nc(-c2ccc3c(c2)OCO3)cc(C(F)(F)F)c1C#N	0%	6	-23%	4%	0%	4%
CC1CCN(c2oc(-c3ccc(COc4ccccc4)o3)nc2C#N)CC1	/	/	16µM*	/	/	/
Cc1ccc(C2C=C(c3ccccc3)Nc3nc(NS(=O)(=O)c4ccc(C)cc4)nn32)cc1 (configuration not stated)	/	/	-6%	/	/	-3%
COc1ccc(-c2cnc(C)o2)cc1S(=O)(=O)Nc1ccc(F)cc1F	/	/	-1%	/	/	/
O=C(/C=C/c1ccccc1O)c1ccco1	0%	-4	1.6µM*	-10%	/	-4%
Cn1c2nc(=O)[nH]c(=O)c-2cc2ccccc21	/	-9	18µM*	3%	/	/
CC1(C)S[C@@H]2[C@H](NC(=O)COc3ccccc3)C(=O)N2[C@@H]1C(=O)OCc1cccc2cccnc12	/	/	0%	/	/	/
O=C1CSC(c2ccc(F)cc2)N1c1ccccc1F (configuration not stated)	0%	4	/	9%	0%	-8%
CCCNC(=O)Cn1c(SCc2ccccc2C)nc2ccncc21	/	-24	-9%	/	/	/
COc1cccc(-c2nnc(-c3ccc4ccccc4c3)o2)c1	/	-18	14µM*	-7%	/	/
O=C(CCCn1c(=O)c2ccccc2n(Cc2ccc(F)cc2Cl)c1=O)NCCc1ccc(Cl)cc1	/	/	-1%	/	/	/
COc1ccc(N2C(=O)c3ccccc3NC2c2ccc(OC)c(CSc3ccccn3)c2)cc1 (configuration not stated)	0%	5	25µM*	3%	9%	0%
Cc1cccc(C=Nc2ccc3c(c2)oc2ccccc23)c1O	0%	-8	32µM*	-2%	?	-13%
CCC(=O)c1c[nH]c(C(=O)NCCCN2CCOCC2)c1	0%	-14	-1%	-3%	-1%	0%
COc1ccc(-c2cnnn2-c2ccc(NC(=O)/C=C/c3ccc(OC)c(OC)c3)cc2)cc1	0%	?	?	-3%	-12%	0%
O=C(NCc1ccc(Cl)cc1)c1cc2ccccc2oc1=O	0%	-5	20µM*	1%	?	5%
O=C(CCNS(=O)(=O)c1ccc2c(c1)CCCC(=O)N2)Nc1cccc(Cl)c1	/	/	-23%	/	/	/
COc1cc(/C=C/C(=O)c2c(O)cc(C)oc2=O)cc(OC)c1O	0%	-14	28µM*	-5%	6%	2%
Cc1nc2oc3c(NCC4CCCO4)ncnc3c2c2c1COC(C)(C)C2 (configuration not stated)	0%	7	-3%	-3%	2%	4%
CCCCC(=O)N(C)c1c(CC)nc2c(OCc3cccc(Cl)c3)cccn12	/	/	-1%	/	/	/
CC(Sc1nnc2ccc3ccccc3n12)C(=O)Nc1ccc(Cl)cc1 (configuration not stated)	/	/	0%	/	/	/
Cc1ccc(Cn2ccc(-c3cnc(-c4ccccc4)s3)n2)cc1	0%	-4	-22%	8%	28%	7%
COc1ccc(/C=N/NC(=O)CCn2cnc(-c3ccccc3)c2-c2ccccc2)cc1	0%	-2	-1%	1.1µM*	-5%	-13%
SMILES	B2AR arrestin	Giardia killer	ClpP mod	uPA generation	p53 reactivation	Mito fusion yeast
CC(C)(C)NS(=O)(=O)c1ccc(C(=O)Nc2ccc3c(c2)OCO3)cc1	0%	13	/	2%	9%	35µM*
CN(Cc1ccccc1)C(=O)c1c[nH]c2ccc(S(=O)(=O)Nc3ccccc3F)cc2c1=O	/	/	-22%	/	/	/
O=C(Cn1cnc([N+](=O)[O-])n1)NCc1ccccc1	0%	-3	0%	13%	3%	-2%
Cc1ccccc1Cc1c(C)nc2c(C(=O)NCc3ccco3)cnn2c1C	7%	18	32µM*	/	-19%	1%
C=CCN1c2ccccc2[C@]23C[C@@H](C(=O)OC)N(C(=O)c4cccs4)C2=NC(C(=O)OC)=C(C(=O)OC)[C@H]13	0%	18	-3%	6.3µM*	8%	0%
O=C(Cc1ccccc1)Nc1c(C(=O)Nc2ccccc2F)oc2ccccc12	/	/	-3%	/	/	/
Cc1ccc(-c2ccc(CCC(=O)O)n2CC2CCCO2)cc1 (configuration not stated)	3%	2	25µM*	/	-2%	6%
CC(=O)c1sc(Nc2nc3cc4c(cc3s2)OCO4)nc1C	0%	-18	/	1%	14%	3%
COc1ccccc1CNC(=O)CSc1nc(-c2ccc(OC)c(OC)c2)cc(C(F)(F)F)n1	/	/	28µM*	/	/	/
Cc1ccc(CCNC(=O)c2cn(C)c3ccc(S(=O)(=O)N4CCC(C)CC4)cc3c2=O)cc1	/	/	-1%	/	/	/
CCOc1cc(S(=O)(=O)NCCc2ccccc2C)c(OCC)cc1-n1cnnn1	0%	-3	32µM*	-3%	-7%	0%
COCC(=O)n1nc(-c2ccccc2)nc1NCc1ccccc1	0%	-18	/	0%	-8%	-10%
CN(CC(=O)Nc1cccc(F)c1)C(=O)CCN1C(=O)C2CC=CCC2C1=O (configuration not stated)	0%	9	-2%	15%	0%	-5%
Cc1ccc(CSCC(=O)Nc2ccc(N3CCOCC3)cc2N2CCOCC2)cc1	0%	-5	35µM*	4%	4%	5%
COc1ccccc1C(=O)Nc1ccc(-c2cc(C(F)(F)F)nn2-c2ccccc2)cc1	/	/	22µM*	/	/	/
O=C(CN1C(=O)C2(SCC(=O)N2c2cccc(Cl)c2)c2ccccc21)NCCc1ccccc1 (configuration not stated)	/	/	-2%	/	/	/
CC1CCN(C(=O)c2ccc([N+](=O)[O-])o2)CC1	0%	?	/	-7%	14%	6%
CCc1cc(=O)oc2cc3occ(-c4ccc(OC)c(F)c4)c3cc12	-2%	13	?	-9%	-19%	16µM*
COc1ccc(CCNC(=O)Cc2c(C)c3cc4c(C)coc4cc3oc2=O)cc1OC	/	/	-6%	/	/	/
CC(C)Oc1ccc(CNC(=O)c2cc3cccc4c3n2CC(C)S4)cc1 (configuration not stated)	/	/	32µM*	/	/	/
O=C(COc1ccccc1Cl)Nc1ccc2[nH]c(=O)[nH]c2c1	0%	13	16µM*	1%	12%	-6%
CC(=O)Nc1ccn(C2OC(C(COC(C)=O)NC(=O)C(CCCCNC(=O)OCc3ccccc3)NC(=O)OC(C)(C)C)C(OC(C)=O)C2OC(C)=O)c(=O)n1 (configuration not stated)	/	-23	/	/	/	/

High-throughput results: PubChem BioAssay, National Center for Advancing Translational Sciences (NCATS)
